# Measured values: PubChem BioAssay (NCATS)
# Unmarked numbers belong to inactive results. Results filed as inconclusive are left out. Where a call stands in place of a potency, no number is given. The source made the active and inactive calls. Unless noted, calls come from the whole dose curve; as a rule, active = well fitted curve in the direction sought with a large enough effect; inconclusive = small, poorly fitted or top-dose-only effect, or another doubt; inactive = no such curve, though single readings can be large; an effect the other way counts as inactive or inconclusive.
# Assays:
# [1] = target: Rap guanine nucleotide exchange factor 3 (Homo sapiens) (UniProt O95398); assay: Confirmatory qHTS for antagonist of cAMP-regulated guanine nucleotide exchange factor 3 (EPAC1) (AID 1645880); conditions: EPAC1 Rap1B-BODIPY-GDP exchange, fluorescence; activity, negative = inhibition: at 115 µM (top of the series); note: nearly all actives have a fitted effect of over 55% in size
# Procedure, shortened: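 Released BODIPY-GDP fluoresces less than Rap1-bound BODIPY-GDP; the signal is followed at 480/540 nm at 5-min intervals over 30 min, after 5 min at room temperature. Reactions contain 100 nM EPAC1, 250 nM RAP1B-BODIPY-GDP and 50 uM GDP; results are normalized to ATA and DMSO.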
# [2] = target: Rap guanine nucleotide exchange factor 4 (Homo sapiens) (UniProt Q8WZA2); assay: Confirmatory qHTS for antagonist of cAMP-regulated guanine nucleotide exchange factor 4 (EPAC2) (AID 1645885); note: nearly all actives have a fitted effect of over 25% in size; note: potency is the fitted concentration of half-maximal effect
# [3] = target: Rap guanine nucleotide exchange factor 3 (Homo sapiens) (UniProt O95398); assay: Counterscreen qHTS for antagonist of cAMP-regulated guanine nucleotide exchange factor 3 (EPAC1) (AID 1645888)
# Procedure, shortened: (§1)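 Rap1B–BODIPY-GDP (250 nM) with 50 uM GDP; compounds pin-transferred to 9.74 nM–152 uM final (activator) or from 7.32 nM upwards (inhibitor). Fluorescence Ex/Em 480/540 nm read at 5 and 30 min, then after adding cAMP or buffer, at room temperature.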
# [4] = target: Rap guanine nucleotide exchange factor 3 (Homo sapiens) (UniProt O95398); assay: Counterscreen qHTS for agonist of cAMP-regulated guanine nucleotide exchange factor 3 (EPAC1) (AID 1645889); note: nearly all actives have a fitted effect of over 40% in size; note: potency is the fitted concentration of half-maximal effect
# Procedure, shortened: as §1
# [5] = AP1 Signaling Pathway (AID 357; active = well fitted curve in either direction with a large enough effect, not every such curve was filed as active;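 note: ME-180 reporter cells stimulated with EGF at its EC50 level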); conditions: ME-180 (cervical carcinoma) AP-1-bla reporter, EGF-induced, beta-lactamase ratio, 5 h; at 7.69 µM (top of the series) unless noted
# Procedure, shortened: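 AP-1-bla ME-180 cells, Opti-MEM + 0.5% dialyzed FBS, plated overnight 37 °C. Cpd titration + EC50 EGF, 5 h 37 °C. CCF4 2.5 h RT; ex 405, em 460/530 ratio → %activity, AC50.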
# [6] = target: Cytochrome P450 1A2 (Homo sapiens) (UniProt P05177); assay: p450-cyp1a2 (AID 410; calls by dose curve; note: potency is the fitted concentration of half-maximal effect)
# Procedure, shortened: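 20nM CYP1A2, 100uM Luciferin-ME (=Km), 100mM KPO4; cpd 10 min RT; +NADPH regen, 60 min RT; stop/detect 20 min; luminescence. Normalized to furafylline 57 uM = full inhibition.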
# [7] = NFAT Signaling Pathway (AID 444; active = well fitted curve in either direction with a large enough effect, not every such curve was filed as active;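 note: carbachol stimulus at about its EC50 of 1 µM final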); conditions: Jurkat NFAT-bla M1, carbachol, beta-lactamase ratio, 5 h; at 7.69 µM (top of the series) unless noted
# Procedure, shortened: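 Jurkat cells with NFAT-driven β-lactamase reporter and co-expressed M1 receptor, stimulated with carbachol (final 1 uM, ~EC50), compound titration, 5 h at 37 °C. CCF4 loaded 1 h at RT; 460/530 nm ratio gave %activity and AC50.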
# [8] = target: Glucocorticoid receptor (Homo sapiens) (UniProt P04150); assay: GR-EFC Redistribution (AID 451; calls by dose curve; note: potency is the fitted concentration of half-maximal effect); conditions: CHO-K1 GR-EFC translocation, beta-gal luminescence, 2 h
# Procedure, shortened: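 CHO-K1 cells expressing nuclear EA and GR-ED fragments of b-gal; compounds titrated up to 46 uM final, 2 h at 37 C. GR nuclear translocation read as complemented b-gal luminescence after 1 h RT detection.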
# [9] = target: Mitogen-activated protein kinase 10 (Mus musculus) (UniProt Q61831); assay: JNK3 AlphaScreen Assay (AID 530; active = well fitted curve in either direction with a large enough effect, not every such curve was filed as active;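 note: kinase came from lysate of stimulated human HepG2 cells; signal reports phosphorylation of biotinylated GST-cJun 1-79 at Ser73 with 10 µM ATP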)
# Procedure, shortened: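 HepG2 lysate (IL-1b/TNFa pre-activated) + biotin-GST-cJun 1-79 + anti-pSer73 cJun; cpd titration, 15 min RT; ATP 10 uM start; Tris pH 7.6, MgCl2, DTT, vanadate; beads in EDTA buffer; AlphaScreen.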
# [10] = target: 3',5'-cyclic-AMP phosphodiesterase 4B (Homo sapiens) (UniProt Q07343); assay: qHTS Assay for Inhibitors of PDE-IV (AID 607; active = well fitted activation curve with a large enough effect in the main read-out, with a control signal flat, not every such curve was filed as active)
# Procedure, shortened: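 The readout is membrane depolarisation from a cAMP-sensing CNG channel, detected with a potential dye at ex 535/em 590. Cells were HEK293-derived (endogenous PDE-IV) at 1000 cells/well, titrated up to 22.9 uM final.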
# [11] = target: Guanine nucleotide-binding protein G(i) subunit alpha-1 (Homo sapiens) (UniProt P63096); assay: qHTS Assay for Inhibitors of RGS12 GoLoco Motif Activity (Green Fluorophore) (AID 879); note: potency is the fitted concentration of half-maximal effect
# Procedure, shortened: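 A drop in FITC polarization marked displacement of the FITC-tagged RGS12 GoLoco peptide (10 nM) from Gαi1 (50 nM). Compounds were incubated 10 min at room temperature in Tris pH 7.5 buffer containing 150 mM NaCl, 0.1 mM GDP and 0.05% NP40; unlabeled peptide titration served as control.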
# [12] = qHTS Assay for Identification of Small Molecule Antagonists for Thrombopoietin (TPO) Signaling Pathway (AID 918); conditions: TPO-dependent cell signaling reporter, antagonist mode; note: potency is the fitted concentration of half-maximal effect; nearly all actives have a fitted effect of over 60% in size
# Procedure, shortened: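 Luminescence read-out: GPIIb-promoter luciferase in Ba/F3 cells carrying human TPO receptor. Compounds added with 26 pM TPO (EC50), 24 hrs, 37 C, 5% CO2; cells deprived of IL-3 overnight beforehand. Inhibition of signal scored.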
# [13] = target: Pyruvate kinase (Leishmania mexicana) (UniProt Q27686); assay: qHTS Validation Assay for Inhibitors of Leishmania Mexicana Pyruvate Kinase (AID 945)
# Procedure, shortened: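 Eight-point qHTS titrations in triplicate, data normalized to DMSO neutral control. Reaction: 0.2 nM LmPYK E451W mutant, 0.5 mM PEP, 0.1 mM ADP, 7 mM MgCl2, pH 7.2, one hour at room temperature; luminescent ATP detection.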
# [14] = target: Pyruvate kinase PKM (Homo sapiens) (UniProt P14618); assay: qHTS Assay for Activators of Human Muscle Pyruvate Kinase (AID 954; active = well fitted curve in the direction sought with a large enough effect, not every such curve was filed as active)
# Procedure, shortened: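 PKM2, human, >95% pure, 0.1 nM; PEP 0.5 mM (Km), ADP 0.1 mM; 50 mM imidazole pH 7.2, 50 mM KCl, 0.01% Tween 20, 0.05% BSA; 1 h RT; luciferase luminescence readout.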
# [15] = target: Alpha-galactosidase A (Homo sapiens) (UniProt P06280); assay: Counterscreen for Glucocerebrosidase Inhibitors: qHTS Assay for Human alpha-Galactosidase at pH 4.5 (AID 992)
# Procedure, shortened: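 Fluorogenic 4-MU alpha-D-galactoside (80 uM) hydrolysis, 2 nM enzyme, pH 4.5 citrate buffer + 0.005% Tween-20; 20 min RT; NaOH/glycine pH 10 stop; Ex365/Em440. Compounds titrated 0.7 nM–77 uM; Hill-equation AC50.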
# [16] = target: alpha-glucosidase (Oryza sativa, rice) (UniProt Q653V4); assay: Counterscreen for Glucocerebrosidase Inhibitors: qHTS Assay for Rice alpha-Glucosidase at pH 5.0 (AID 997)
# Procedure, shortened: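 Endpoint fluorogenic assay at pH 5.0: compounds (0.7 nM to 77 uM) titrated against 4 nM rice enzyme and 400 uM 4-MU-alpha-glucoside for 20 min at room temperature; NaOH/glycine stop, read ex 365/em 440 nm, Hill-fitted AC50.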
# Chain of Rap guanine nucleotide exchange factor 4 (Homo sapiens) (Q8WZA2 whole entry, looked up): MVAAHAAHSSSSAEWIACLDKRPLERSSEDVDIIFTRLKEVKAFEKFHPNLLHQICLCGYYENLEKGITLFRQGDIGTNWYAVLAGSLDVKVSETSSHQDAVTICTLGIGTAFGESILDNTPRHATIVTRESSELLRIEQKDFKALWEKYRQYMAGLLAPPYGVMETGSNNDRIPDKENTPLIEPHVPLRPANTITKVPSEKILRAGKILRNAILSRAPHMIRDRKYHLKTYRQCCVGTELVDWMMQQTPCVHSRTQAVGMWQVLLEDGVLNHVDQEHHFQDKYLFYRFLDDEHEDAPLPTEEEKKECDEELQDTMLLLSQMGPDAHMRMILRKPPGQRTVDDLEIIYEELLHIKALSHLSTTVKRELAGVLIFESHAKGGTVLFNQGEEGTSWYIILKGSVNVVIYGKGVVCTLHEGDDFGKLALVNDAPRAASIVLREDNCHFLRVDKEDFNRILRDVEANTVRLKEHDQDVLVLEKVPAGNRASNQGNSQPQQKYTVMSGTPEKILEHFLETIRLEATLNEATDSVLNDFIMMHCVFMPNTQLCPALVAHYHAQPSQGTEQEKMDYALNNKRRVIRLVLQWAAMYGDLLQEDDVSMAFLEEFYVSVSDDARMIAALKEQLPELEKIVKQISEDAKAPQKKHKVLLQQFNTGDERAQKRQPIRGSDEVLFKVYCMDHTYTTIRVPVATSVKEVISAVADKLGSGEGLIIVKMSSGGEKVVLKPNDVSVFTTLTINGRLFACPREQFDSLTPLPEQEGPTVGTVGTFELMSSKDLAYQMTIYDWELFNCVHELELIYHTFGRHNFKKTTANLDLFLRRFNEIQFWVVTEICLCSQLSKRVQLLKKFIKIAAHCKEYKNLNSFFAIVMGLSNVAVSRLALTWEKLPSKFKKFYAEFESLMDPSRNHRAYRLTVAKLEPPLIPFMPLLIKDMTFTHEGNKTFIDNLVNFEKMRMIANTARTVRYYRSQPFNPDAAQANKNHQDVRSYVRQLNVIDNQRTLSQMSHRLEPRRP
# Chain of Rap guanine nucleotide exchange factor 3 (Homo sapiens) (O95398 whole entry, looked up): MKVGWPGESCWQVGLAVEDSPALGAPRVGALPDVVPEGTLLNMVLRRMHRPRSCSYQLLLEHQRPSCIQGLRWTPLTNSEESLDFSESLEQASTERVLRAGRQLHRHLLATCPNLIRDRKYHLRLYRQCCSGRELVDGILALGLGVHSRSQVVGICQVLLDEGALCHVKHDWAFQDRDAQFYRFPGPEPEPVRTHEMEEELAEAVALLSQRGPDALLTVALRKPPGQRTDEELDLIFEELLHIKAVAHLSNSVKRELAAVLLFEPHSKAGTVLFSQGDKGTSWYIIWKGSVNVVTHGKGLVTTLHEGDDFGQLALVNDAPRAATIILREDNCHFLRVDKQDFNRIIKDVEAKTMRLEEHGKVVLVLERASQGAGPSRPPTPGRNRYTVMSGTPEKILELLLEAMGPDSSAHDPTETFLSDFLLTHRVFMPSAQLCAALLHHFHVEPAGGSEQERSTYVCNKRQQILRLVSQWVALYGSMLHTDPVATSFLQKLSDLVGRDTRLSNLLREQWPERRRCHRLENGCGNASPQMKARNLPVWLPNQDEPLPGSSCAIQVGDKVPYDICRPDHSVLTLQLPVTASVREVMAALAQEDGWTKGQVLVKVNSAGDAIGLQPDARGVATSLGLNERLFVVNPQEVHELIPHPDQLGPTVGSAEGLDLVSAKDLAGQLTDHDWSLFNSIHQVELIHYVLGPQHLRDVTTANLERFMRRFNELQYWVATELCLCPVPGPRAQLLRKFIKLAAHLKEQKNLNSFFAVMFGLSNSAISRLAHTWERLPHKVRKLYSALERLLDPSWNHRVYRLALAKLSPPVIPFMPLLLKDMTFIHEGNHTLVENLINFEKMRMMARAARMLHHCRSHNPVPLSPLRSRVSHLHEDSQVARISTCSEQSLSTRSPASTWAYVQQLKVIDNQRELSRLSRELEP
# Chain of Pyruvate kinase (Leishmania mexicana) (Q27686 2-499 E452W): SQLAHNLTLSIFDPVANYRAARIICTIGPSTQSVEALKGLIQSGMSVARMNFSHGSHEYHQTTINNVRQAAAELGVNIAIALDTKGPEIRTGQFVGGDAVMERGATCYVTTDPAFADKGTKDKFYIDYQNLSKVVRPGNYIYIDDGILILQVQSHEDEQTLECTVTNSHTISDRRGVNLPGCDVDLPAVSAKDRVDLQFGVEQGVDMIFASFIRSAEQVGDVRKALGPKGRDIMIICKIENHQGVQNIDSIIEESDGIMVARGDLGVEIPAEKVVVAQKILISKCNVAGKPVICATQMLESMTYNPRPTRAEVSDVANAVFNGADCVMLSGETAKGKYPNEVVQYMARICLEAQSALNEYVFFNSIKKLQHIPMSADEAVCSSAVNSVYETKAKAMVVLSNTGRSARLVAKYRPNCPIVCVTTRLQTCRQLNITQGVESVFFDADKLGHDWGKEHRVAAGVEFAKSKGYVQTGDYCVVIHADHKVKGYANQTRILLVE
# Chain of Pyruvate kinase PKM (Homo sapiens) (P14618 whole entry, looked up): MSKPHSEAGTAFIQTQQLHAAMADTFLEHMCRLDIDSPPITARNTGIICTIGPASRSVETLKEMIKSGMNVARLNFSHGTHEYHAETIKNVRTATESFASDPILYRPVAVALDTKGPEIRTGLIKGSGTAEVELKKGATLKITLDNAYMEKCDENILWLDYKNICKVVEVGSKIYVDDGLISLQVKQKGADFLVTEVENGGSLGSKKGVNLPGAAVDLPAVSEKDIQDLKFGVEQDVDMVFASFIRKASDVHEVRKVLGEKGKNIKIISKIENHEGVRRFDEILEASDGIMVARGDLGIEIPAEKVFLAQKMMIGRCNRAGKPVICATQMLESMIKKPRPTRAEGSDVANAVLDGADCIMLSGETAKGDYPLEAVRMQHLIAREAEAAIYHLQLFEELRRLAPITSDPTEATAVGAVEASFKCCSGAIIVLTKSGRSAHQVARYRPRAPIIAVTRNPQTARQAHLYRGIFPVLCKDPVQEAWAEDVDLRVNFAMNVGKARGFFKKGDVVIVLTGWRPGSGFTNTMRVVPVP
# Chain of Cytochrome P450 1A2 (Homo sapiens) (P05177 whole entry, looked up): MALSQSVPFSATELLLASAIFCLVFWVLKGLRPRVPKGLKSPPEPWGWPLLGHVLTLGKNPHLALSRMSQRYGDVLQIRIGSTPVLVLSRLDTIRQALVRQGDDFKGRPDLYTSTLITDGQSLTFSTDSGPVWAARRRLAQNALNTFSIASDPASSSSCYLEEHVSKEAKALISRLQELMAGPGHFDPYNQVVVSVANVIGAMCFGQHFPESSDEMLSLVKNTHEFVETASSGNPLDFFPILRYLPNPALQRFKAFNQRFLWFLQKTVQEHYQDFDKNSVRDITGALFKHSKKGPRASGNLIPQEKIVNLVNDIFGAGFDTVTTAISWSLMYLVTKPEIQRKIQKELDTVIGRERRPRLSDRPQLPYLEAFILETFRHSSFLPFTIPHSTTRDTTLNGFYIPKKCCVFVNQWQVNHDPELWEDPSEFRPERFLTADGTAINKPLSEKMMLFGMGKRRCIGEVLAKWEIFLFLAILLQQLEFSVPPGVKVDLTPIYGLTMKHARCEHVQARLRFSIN
# Chain of 3',5'-cyclic-AMP phosphodiesterase 4B (Homo sapiens) (Q07343 whole entry, looked up): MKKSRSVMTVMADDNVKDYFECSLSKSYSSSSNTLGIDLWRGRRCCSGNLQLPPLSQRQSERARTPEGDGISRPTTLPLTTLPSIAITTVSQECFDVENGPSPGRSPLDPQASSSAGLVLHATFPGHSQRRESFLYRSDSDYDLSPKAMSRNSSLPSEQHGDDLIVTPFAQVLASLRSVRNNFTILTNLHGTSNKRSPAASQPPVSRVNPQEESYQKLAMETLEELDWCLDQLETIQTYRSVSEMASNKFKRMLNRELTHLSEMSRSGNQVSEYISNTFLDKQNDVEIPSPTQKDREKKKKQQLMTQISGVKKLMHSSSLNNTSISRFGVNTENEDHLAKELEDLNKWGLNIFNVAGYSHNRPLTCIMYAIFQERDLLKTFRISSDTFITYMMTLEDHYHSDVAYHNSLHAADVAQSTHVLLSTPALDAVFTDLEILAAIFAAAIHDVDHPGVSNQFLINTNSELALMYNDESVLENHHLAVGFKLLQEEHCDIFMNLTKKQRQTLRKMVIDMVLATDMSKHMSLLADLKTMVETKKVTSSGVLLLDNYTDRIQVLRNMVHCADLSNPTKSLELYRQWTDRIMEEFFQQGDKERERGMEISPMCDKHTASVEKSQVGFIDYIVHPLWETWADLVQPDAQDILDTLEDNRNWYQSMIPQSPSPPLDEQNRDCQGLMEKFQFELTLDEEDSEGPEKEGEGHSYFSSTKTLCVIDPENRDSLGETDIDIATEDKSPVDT
# Chain of Glucocorticoid receptor (Homo sapiens) (P04150 whole entry, looked up, the tested form may be a part): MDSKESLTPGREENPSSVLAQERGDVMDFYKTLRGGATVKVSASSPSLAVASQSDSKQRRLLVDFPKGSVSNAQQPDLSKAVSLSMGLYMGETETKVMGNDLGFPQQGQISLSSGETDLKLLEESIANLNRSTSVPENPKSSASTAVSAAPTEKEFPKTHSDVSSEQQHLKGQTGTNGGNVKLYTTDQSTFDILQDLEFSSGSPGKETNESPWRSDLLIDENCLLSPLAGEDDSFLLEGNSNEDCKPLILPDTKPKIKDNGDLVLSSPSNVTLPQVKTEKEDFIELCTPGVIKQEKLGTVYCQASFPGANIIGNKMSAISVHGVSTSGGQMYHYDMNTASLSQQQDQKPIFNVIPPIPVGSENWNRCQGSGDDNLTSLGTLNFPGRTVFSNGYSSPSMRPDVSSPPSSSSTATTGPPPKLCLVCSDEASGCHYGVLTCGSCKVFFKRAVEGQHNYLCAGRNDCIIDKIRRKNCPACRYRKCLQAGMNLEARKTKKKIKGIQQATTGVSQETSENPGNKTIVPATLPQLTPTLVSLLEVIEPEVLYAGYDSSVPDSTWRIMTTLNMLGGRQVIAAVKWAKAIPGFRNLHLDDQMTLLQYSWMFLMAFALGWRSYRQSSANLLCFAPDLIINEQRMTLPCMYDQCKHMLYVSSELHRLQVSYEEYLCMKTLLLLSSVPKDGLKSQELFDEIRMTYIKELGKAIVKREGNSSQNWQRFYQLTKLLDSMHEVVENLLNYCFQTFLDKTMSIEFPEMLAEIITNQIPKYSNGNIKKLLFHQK
smiles,measurement,setting,value
CCSC1=NSC2=NC(=O)/C(=C\c3coc4ccccc4c3=O)C(=N)N12,Potency,[1],inactive
same,Potency,[2],inactive
same,"activity change, negative = inhibition",[3],72.5% [at 30.8 µM]
Brc1ccc(CSc2nccn2-c2ccccc2)cc1,Potency,[1],inactive
same,Potency,[2],inactive
same,Potency,[3],inactive
same,Potency,[4],1.58 µM (active)
Cc1ccc(-c2nc3ccc(C)cn3c2CC2CCCCC2)cc1,Potency,[1],inactive
same,Potency,[2],inactive
same,Potency,[3],inactive
COc1ccccc1C(=O)Oc1ccc2c(c1)O/C(=C\c1ccncc1)C2=O,Potency,[1],inactive
same,Potency,[2],84.9 µM (active)
same,Potency,[3],inactive
same,Potency,[4],35.5 µM (active)
COc1ccccc1N1N=C(C(=O)c2ccccc2)C2C(=O)N(c3ccc(Br)cc3)C(=O)C21 (centres undefined),Potency,[1],inactive
same,Potency,[2],inactive
same,Potency,[3],inactive
same,Potency,[4],17.8 µM (active)
COc1ccc2c(c1)CCC1C2=NN(/C(C)=C/C(C)=O)C1c1cccc(F)c1 (centres undefined),Potency,[1],inactive
same,Potency,[2],84.9 µM (active)
same,Potency,[3],inactive
N=C1/C(=C\c2coc3ccccc3c2=O)C(=O)N=C2SC=CN12,Potency,[1],inactive
same,Potency,[2],inactive
same,"activity change, negative = inhibition",[3],46.8% [at 30.8 µM]
CC1=CC2=NC(=O)/C(=C/c3coc4ccccc4c3=O)C(=N)N2O1,Potency,[1],inactive
same,Potency,[2],75.7 µM (active)
same,Potency,[3],inactive
same,Potency,[4],39.8 µM (active)
O=S(=O)(c1ccc(Cl)c2ccccc12)N1CCCC1,Potency,[1],inactive
same,Potency,[2],inactive
same,Potency,[3],inactive
same,Potency,[4],inactive
COc1ccccc1N1CCN(C(=O)c2ccc(S(=O)(=O)N3CCCC3)cc2)CC1,Potency,[1],inactive
same,Potency,[2],inactive
same,Potency,[3],inactive
same,Potency,[4],inactive
CC(=O)CCc1oc2c([N+](=O)[O-])cccc2c1-c1ccc(C)o1,Potency,[1],inactive
same,Potency,[2],inactive
same,Potency,[3],inactive
CC(=O)[C@@]1(O)Cc2c(O)c3c(c(O)c2[C@H](O[C@H]2C[C@H](N)[C@H](O)[C@H](C)O2)C1)C(=O)c1ccccc1C3=O,"activity change, negative = inhibition",[5],-110% [at 38 µM] (active)
same,Potency,[6],20 µM (active)
same,"activity change, negative = inhibition",[7],-116% [at 38 µM] (active)
same,Potency,[8],> 46 µM
same,Potency,[9],inactive
same,Potency,[10],inactive
same,Potency,[11],0.02 µM (active)
same,Potency,[12],0.0251 µM (active)
same,outcome,[13],inactive
same,outcome,[14],inactive
same,outcome,[15],inactive
same,outcome,[16],inactive
same,Potency,[1],inactive
same,Potency,[2],inactive
same,"activity change, negative = inhibition",[3],128% [at 30.8 µM]
same,Potency,[4],12.6 µM (active)
COc1ccc(C(=O)Nc2nc(-c3ccc(OC)cc3)c(-c3ccc([N+](=O)[O-])cc3)s2)cc1,Potency,[1],inactive
same,Potency,[2],inactive
same,Potency,[3],inactive
same,Potency,[4],63.1 µM (active)
